{
  "source": "PubChem BioAssay AID623868",
  "about": "(Vanderbilt High Throughput Screening Facility, 2012)",
  "note": "The campaign covered roughly 2,100 compounds. About 760 (36%) were called active. The list is a sample of the results. Values without a mark were called inactive.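 How the source made its calls: active means thallium-flux fluorescence traces judged by eye to show enhanced or reduced glutamate response, manual score 1 or -1, so both directions (some results past the limit were not filed as active); inactive means the rest, including fluorescent or raised-baseline compounds.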",
  "data": [
    {"test": "thallium influx changes without GIRK channels – cell-based, HEK-293 rmGlu8, no GIRK, thallium flux, counter-screen for GIRK activator project, confirmation (AID 623868);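 further: extra codes mark interference with 3 for fluorescent and 4 for baseline rise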", "conditions": "thallium flux fluorescence, at 10 µM, actives lie on both sides, codes: 1 enhancer, -1 blocker, 0 none, thallium stimulus containing EC20 glutamate", "values": [
      {"smiles": "Cc1ccc2cccc(S(=O)(=O)N3CCN(c4ccccc4F)CC3)c2n1", "manual score": 0},
      {"smiles": "CN(C)Cc1c(O)c(Cl)cc2c3c(c(=O)oc12)CCCC3", "manual score": 0},
      {"smiles": "COC(=O)c1ccc(C(=O)OC)c(NC(=O)CSc2nc(-c3ccco3)cc(C(F)(F)F)n2)c1", "manual score": 0},
      {"smiles": "COc1cc(-c2nnc(CSc3nc4ccccc4s3)o2)cc(OC)c1OC", "manual score": 0},
      {"smiles": "Nc1nc(Nc2ccccc2)nc(NCc2ccco2)c1[N+](=O)[O-]", "manual score": 0},
      {"smiles": "N#C/C(=C\\c1ccc(N2CCOCC2)o1)c1nc2ccccc2[nH]1", "manual score": 3},
      {"smiles": "O=C(Nc1cccc(Cl)c1)Nc1nccs1", "manual score": 0},
      {"smiles": "N#CC1(Cc2ccc([N+](=O)[O-])cc2)c2ccccc2C=CN1C(=O)c1ccccc1", "note": "(centres undefined)", "manual score": 0},
      {"smiles": "Cc1ccc(C2c3c(oc4ccc(Cl)cc4c3=O)C(=O)N2CCCN2CCOCC2)o1", "note": "(centres undefined)", "manual score": "1 (active)"},
      {"smiles": "COc1cc(Cl)cc2c1Sc1ccccc1/C2=C/CCN(C)C", "manual score": 0},
      {"smiles": "CCC1(C)CC(c2csc(N)n2)CCO1", "note": "(centres undefined)", "manual score": 0},
      {"smiles": "Cc1cccc(NC(=O)COc2ccc(Br)cc2/C=N/O)c1", "manual score": 0},
      {"smiles": "CCC1Oc2ccc(C)cc2N(CC(=O)N(Cc2ccc(C)o2)C2CCCC2)C1=O", "note": "(centres undefined)", "manual score": 0},
      {"smiles": "COC(=O)c1c(NC(=O)CSc2nnc(-c3cccnc3)n2Cc2ccco2)sc(C)c1C", "manual score": "-1 (active)"},
      {"smiles": "CCOc1ccccc1N1CCN(S(=O)(=O)c2cccs2)CC1", "manual score": 0},
      {"smiles": "Cc1ccc(OCC(=O)N/N=C\\c2ccc(-c3cccc(C(=O)O)c3)o2)c(C)c1", "manual score": 0},
      {"smiles": "CCC(C(=O)OCC(=O)Nc1ccc(Cl)c(S(=O)(=O)N(C)C)c1)c1ccccc1", "note": "(centres undefined)", "manual score": 0},
      {"smiles": "CC(C)N(CCn1c(=S)[nH]c2ccccc2c1=O)C(C)C", "manual score": "1 (active)"},
      {"smiles": "O=C(NC(=S)Nc1ccc(N2CCOCC2)c(Cl)c1)c1cncc(Br)c1", "manual score": "1 (active)"},
      {"smiles": "CC(C)NS(=O)(=O)c1ccc(OCC(=O)Nc2ccc3c(c2)OCO3)c(Cl)c1", "manual score": 0},
      {"smiles": "O=C(NC(=S)Nc1ccccc1N1CCCC1)c1ccc([N+](=O)[O-])cc1", "manual score": "1 (active)"},
      {"smiles": "Cc1[nH]n(-c2cccc3ccccc23)c(=O)c1/C=N/c1sc2c(c1C#N)CCC2", "manual score": "1 (active)"},
      {"smiles": "S=C(Nc1cccc(Br)c1)c1ccccc1", "manual score": 0},
      {"smiles": "COc1cccc2c1OC[C@@H](CO)[C@H]2N(C)C(=O)Nc1ccccc1", "manual score": 0},
      {"smiles": "O=C(O)CN=C(NS(=O)(=O)c1ccccc1)c1ccccc1", "manual score": 0},
      {"smiles": "NC(=O)c1noc(C(=O)N(CC(=O)NC2CCCC2)Cc2ccc3c(c2)OCO3)c1N", "manual score": 0},
      {"smiles": "Cc1cc([N+](=O)[O-])ccc1NC(=S)NC(=O)Cc1ccccc1", "manual score": "1 (active)"},
      {"smiles": "O=C(Nc1ccccc1)Nc1nccs1", "manual score": -0.5},
      {"smiles": "CC(/C=C/c1ccccc1)=N/NC(=O)c1cc([N+](=O)[O-])cc([N+](=O)[O-])c1", "manual score": 0},
      {"smiles": "O=C(C1CCCN1S(=O)(=O)c1cccc2cccnc12)N1CCn2c1nc1ccccc12", "note": "(centres undefined)", "manual score": 0},
      {"smiles": "CCCn1c(=N)n(CC(O)COc2cccc(C)c2)c2ccccc21", "note": "(centres undefined)", "manual score": 0},
      {"smiles": "Cc1cccc(C)c1NC(=S)NC(=O)c1ccccc1F", "manual score": "1 (active)"},
      {"smiles": "Cc1cccc(S(=O)(=O)NC(Cc2c[nH]c3ccccc23)C(=O)O)c1", "note": "(centres undefined)", "manual score": 0},
      {"smiles": "CCCn1nc2cc(C(=O)NCCc3ccc(C)cc3)ccc2c1OCC", "manual score": 0},
      {"smiles": "COc1ccccc1N1CCN(Cc2cc(Br)c(O)c3ncccc23)CC1", "manual score": "1 (active)"},
      {"smiles": "C/C(=N\\NC(=O)c1ccc(Cl)cc1)c1ccc(Br)s1", "manual score": "1 (active)"},
      {"smiles": "O=C(COc1ccc(Br)cc1Br)NC(=S)N1CCCc2ccccc21", "manual score": 0.5},
      {"smiles": "CN1CCN(C(=O)Nc2cccc3ccccc23)CC1", "manual score": 0},
      {"smiles": "COc1ccccc1/C=C/C(=O)NC(=S)N(C)C1CCCCC1", "manual score": "1 (active)"},
      {"smiles": "COc1cccc(CNc2nc3ccccc3n2CCN2CCCCC2)c1OC", "manual score": 0},
      {"smiles": "O=C(c1ccc(-c2ccccc2)cc1)N1CCN(c2ncccn2)CC1", "manual score": 0},
      {"smiles": "COC(=O)c1ccccc1NC(=S)NC(=O)COc1ccccc1", "manual score": "1 (active)"},
      {"smiles": "Cc1sc2nc(C(C)C)nc(SCC(=O)NCc3ccco3)c2c1C", "manual score": "1 (active)"},
      {"smiles": "CCn1c(=O)cc(OCC(=O)Nc2cccc(C)n2)c2ccccc21", "manual score": 0},
      {"smiles": "Cc1c(C(=O)NC(=S)Nc2ccccc2N2CCCC2)cccc1[N+](=O)[O-]", "manual score": "1 (active)"},
      {"smiles": "Cc1cc(N2C(=O)C(O)=C(C(=O)c3ccc(C)o3)C2c2cccs2)no1", "note": "(centres undefined)", "manual score": "-1 (active)"},
      {"smiles": "Fc1ccc2nc(Nc3nc4c(F)cc(F)cc4s3)sc2c1", "manual score": "1 (active)"},
      {"smiles": "COc1ccc(-n2cc(-c3ccccc3)[nH]c2=S)cc1", "manual score": "1 (active)"},
      {"smiles": "COc1ccc(C(C)N2CC34C=CC(O3)C(C(=O)OCC(C)C)C4C2=O)cc1", "note": "(centres undefined)", "manual score": 0},
      {"smiles": "CCC/C(=N/NC(=O)c1csc(C)c1C)c1ccc(Cl)s1", "manual score": 0},
      {"smiles": "CCn1c(O)c(N=NC(=O)CNc2cccc(C)c2)c2ccccc21", "manual score": "1 (active)"},
      {"smiles": "CCNc1ccc2noc3c2c1C(=O)c1ccccc1-3", "manual score": 0},
      {"smiles": "CCn1cc(C(=O)N2CC=C(c3ccccc3)CC2)c(=O)c2ccc(C)nc21", "manual score": -0.5},
      {"smiles": "CC(=O)c1cccc(NC(=S)NC(=O)c2cccc(Cl)c2)c1", "manual score": "1 (active)"},
      {"smiles": "O=c1c2cc(Br)ccc2nc(-c2cccc(C(F)(F)F)c2)n1O", "manual score": "1 (active)"},
      {"smiles": "CC(C)OC(=O)c1c(NS(=O)(=O)c2ccccc2)sc2c1CCCC2", "manual score": "1 (active)"},
      {"smiles": "COc1ccccc1C(c1nnnn1CCc1ccccc1)N1CCCCCC1", "note": "(centres undefined)", "manual score": 0},
      {"smiles": "CCN(CC)C(=O)CN(c1ccc2c(c1)OCO2)S(C)(=O)=O", "manual score": 0},
      {"smiles": "C=CCN(CC=C)S(=O)(=O)c1ccc(NC(=S)NC(=O)c2ccco2)cc1", "manual score": 0.5},
      {"smiles": "CN(C)S(=O)(=O)N(CC(=O)Nc1ccc2ccccc2c1)c1ccccc1", "manual score": 0},
      {"smiles": "CCC(Sc1ccc2nnc(-c3ccc(F)cc3)n2n1)C(=O)OC", "note": "(centres undefined)", "manual score": "-1 (active)"},
      {"smiles": "CCn1c(-c2ccc(-c3ccccc3)cc2)c[nH]c1=S", "manual score": 0},
      {"smiles": "S=c1[nH]nc(-c2ccco2)n1/N=C/c1ccc(Br)s1", "manual score": "1 (active)"},
      {"smiles": "O=S(=O)(Nc1ccccc1N1CCCCC1)c1ccc(Cl)s1", "manual score": "1 (active)"},
      {"smiles": "CC(=O)c1c(C(C)=O)c(C)n(-c2nc(-c3cccs3)c(C)s2)c1C", "manual score": 0},
      {"smiles": "C=CCNC(=S)Nc1sc2c(c1C(=O)OCC)CC(C(C)C)OC2", "note": "(centres undefined)", "manual score": "1 (active)"},
      {"smiles": "CCOC(=O)c1c(-c2ccccc2)csc1NC(=S)NC", "manual score": "1 (active)"},
      {"smiles": "O=C(CSCc1ccccc1)N=Nc1c(O)[nH]c2ccccc12", "manual score": "1 (active)"},
      {"smiles": "Cc1ccc(NC(=O)COC(=O)CCC(=O)c2ccc(Cl)cc2)cc1S(=O)(=O)N(C)C", "manual score": 0},
      {"smiles": "O=c1c2cc(N3CCOCC3)ccc2[nH]c(=S)n1Cc1ccc(Cl)cc1", "manual score": 0},
      {"smiles": "O=c1c2ccc(Cl)cc2nc(-c2cccc(C(F)(F)F)c2)n1O", "manual score": "1 (active)"},
      {"smiles": "CCCCn1c(NC(=S)Nc2ccccc2)nc2ccccc21", "manual score": "1 (active)"},
      {"smiles": "COC(=O)c1c(NC(=S)NC(=O)c2ccco2)sc2c1CCCC2", "manual score": 0},
      {"smiles": "Cc1cc(NC(=O)CSc2nc(C3CC3)nc3sc(C)c(C)c23)no1", "manual score": "1 (active)"}
    ]}
  ]
}
